Experimental findings from PubChem BioAssay are described below.

A short description of assay [1]: viability loss with induced miR-34 in A549 – imaging, A549 dox-inducible miR-34, nuclei and caspase counts, primary screen (AID 1347080). Particulars: A549 miR-34 inducible, Hoechst nuclei count, 48 h.
Assay [2] is described as follows: MELAS cybrid and Rieske KO viability enhancers – cell-based, MELAS cybrids, Rieske KO mouse fibroblasts, CellTiter-Glo, primary screen (AID 1508586;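 active means mean z-score across replicates of 1.96 or higher in either the MELAS or the Rieske mutant cell line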;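 further: z relative to plate mean and SD of compound and empty wells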). Particulars: low glucose. (In general: ATP-based viability assays read luminescence as a measure of living cells.)
Setting [3] is: stronger effect = lower value, cell number ratio, induced over uninduced.
Where [4] appears, read: measured here: relative caspase fold change +Dox/-Dox.
[5] abbreviates: measured here: total cells with miR-34 induction, stronger effect = lower value.
Where [6] appears, read: measured here: total cells without miR-34 induction.
[7] abbreviates: MELAS cybrid survival, CellTiter-Glo 48 h, stronger effect = higher value.
The mark [8] stands for this setting: Rieske KO mouse fibroblast survival, CellTiter-Glo 72 h.

Molecules are shown by their SMILES. Values joined by “and” are separate entries in the source; they are usually repeats but may differ in a detail not shown here. Identical values can stand only once. Active and inactive are the calls of the source.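 How the source made its calls, unless noted: active means compounds whose cell count with miR-34 switched on is under 0.7 times the count with it off; inactive means the rest.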
Further: test concentration not given here.

As for `COc1cc(C(=O)NC2CCCNC2)cc(OC)c1OC` (centres undefined), the fold change in assay [1] (setting [3]) was 0.933 (inactive) and 1.06 (inactive); in assay [1] (setting [4]), 1.12 and 0.508. Moreover, the cell count in assay [1] (setting [5]) is 9210 and 8810; in assay [1] (setting [6]) it was 9870 and 8310. Further, the z-score was -0.284 (inactive) and -1.2 (inactive) in assay [2] (setting [7]); -0.165 and -1.23 in assay [2] (setting [8]).

On to `COc1ccc(C(=O)c2ccccc2O)c(O)c1`, for which the fold change in assay [1] (setting [3]) is 0.854 (inactive) and 0.825 (inactive); in assay [1] (setting [4]) it was 1.04 and 0.52. The cell count in assay [1] (setting [5]) was 8680 and 11300; in assay [1] (setting [6]), 10200 and 13700. The values for the z-score in assay [2] (setting [7]) and in assay [2] (setting [8]) were 0.849 (inactive) and -0.0959, respectively.

With `CC(=O)Nc1ccc(OCC(O)CNC(C)C)cc1` (centres undefined), the fold change in assay [1] (setting [3]) was 0.852 (inactive) and 0.959 (inactive); in assay [1] (setting [4]) it was 1.35 and 1.11. Further, the cell count is 8450 and 10300 in assay [1] (setting [5]); 9920 and 10700 in assay [1] (setting [6]). The z-score is 0.00127 (inactive) and -0.285 (inactive) in assay [2] (setting [7]); -0.287 and 0.516 in assay [2] (setting [8]).

For `C[C@]12CCC(=O)C=C1C=C[C@@H]1[C@@H]2CC[C@@]2(C)[C@H]1CC[C@@]21CCC(=O)O1`, the fold change in assay [1] (setting [3]) was 0.826 (inactive); in assay [1] (setting [4]) it was 1.19. The cell count in assay [1] (setting [5]) stood at 8530; in assay [1] (setting [6]) it was 10300. For the same molecule, the z-score in assay [2] (setting [7]) was -0.57 (inactive) and -0.163 (inactive); in assay [2] (setting [8]) it was -0.749 and -0.289.

On to `O=c1cc[nH]c(=S)[nH]1`, for which the fold change in assay [1] (setting [3]) is 0.917 (inactive); in assay [1] (setting [4]) it was 0.54. The values for the cell count in assay [1] (setting [5]) and in assay [1] (setting [6]) were 7500 and 8180, respectively. The z-score in assay [2] (setting [7]) was -0.297 (inactive); in assay [2] (setting [8]), -0.0433.

`Cc1c(NC(C)C)c(=O)n(-c2ccccc2)n1C`: the fold change is 0.876 (inactive) in assay [1] (setting [3]) and 1.14 in assay [1] (setting [4]). Moreover, the cell count in assay [1] (setting [5]) was 8020; in assay [1] (setting [6]), 9170. The z-score in assay [2] (setting [7]) was -0.485 (inactive); in assay [2] (setting [8]), -0.708.

Consider `CCN1CCN(c2cc3c(cc2F)c(=O)c(C(=O)O)cn3C2CC2)CC1`, for which the fold change in assay [1] (setting [3]) was 0.982 (inactive) and 0.836 (inactive) and 0.884 (inactive); in assay [1] (setting [4]), 1.31 and 5.17 and 1.41. In addition, the cell count is 8550 and 10100 and 9090 in assay [1] (setting [5]); 8710 and 12100 and 10300 in assay [1] (setting [6]). Moreover, the z-score in assay [2] (setting [7]) was -0.903 (inactive) and 0.356 (inactive); in assay [2] (setting [8]), -0.808 and -0.546.

In the case of `Cc1ccc2c(Cl)cc(Cl)c(O)c2n1`, the fold change was 0.915 (inactive) and 0.981 (inactive) in assay [1] (setting [3]); 0.745 and 0.409 in assay [1] (setting [4]). Besides, the cell count in assay [1] (setting [5]) was 9230 and 3330; in assay [1] (setting [6]) it was 10100 and 3390. For the same molecule, the z-score is -0.257 (inactive) in assay [2] (setting [7]) and -0.123 in assay [2] (setting [8]).

For the molecule `CC(=O)OC/C=C(C)/C=C/C=C(C)/C=C/C1=C(C)CCCC1(C)C`, the fold change was 0.9 (inactive) in assay [1] (setting [3]) and 1.05 in assay [1] (setting [4]). The cell count in assay [1] (setting [5]) stood at 10300; in assay [1] (setting [6]), 11500. The z-score is -0.677 (inactive) in assay [2] (setting [7]) and -0.15 in assay [2] (setting [8]).

Regarding `NC(=NCCCCCCN=C(N)/N=C(\N)Nc1ccc(Cl)cc1)/N=C(\N)Nc1ccc(Cl)cc1`, the fold change in assay [1] (setting [3]) is 0.918 (inactive) and 0.785 (inactive); in assay [1] (setting [4]) it was 1.13 and 3.13. Besides, the cell count in assay [1] (setting [5]) is 1670 and 3350; in assay [1] (setting [6]), 1820 and 4270. The results for the z-score in assay [2] (setting [7]) and in assay [2] (setting [8]) were -4.55 (inactive) and -0.0121, respectively.

Consider `CCn1cc(C(=O)O)c(=O)c2cnc(N3CCNCC3)nc21`, for which the fold change in assay [1] (setting [3]) is 0.922 (inactive); in assay [1] (setting [4]), 1.25. Further, the figures for the cell count in assay [1] (setting [5]) and in assay [1] (setting [6]) were 9710 and 10500, respectively. Further, the z-score is 0.675 (inactive) in assay [2] (setting [7]) and 0.0409 in assay [2] (setting [8]).

For `O=C(O)CCC(=O)Nc1ccc(S(=O)(=O)Nc2nccs2)cc1`, the fold change is 0.889 (inactive) and 0.92 (inactive) in assay [1] (setting [3]); 0.9 and 3.43 in assay [1] (setting [4]). The cell count in assay [1] (setting [5]) is 8630 and 11000; in assay [1] (setting [6]), 9720 and 12000. Besides, the z-score in assay [2] (setting [7]) is 0.0389 (inactive); in assay [2] (setting [8]), 0.552.

As for `OCC(O)CN1CCN(c2ccccc2)CC1` (centres undefined), the fold change in assay [1] (setting [3]) was 0.91 (inactive) and 0.902 (inactive) and 0.934 (inactive); in assay [1] (setting [4]), 1.09 and 0.695 and 0.504. The cell count is 7870 and 8950 and 8400 in assay [1] (setting [5]); 8650 and 9930 and 8990 in assay [1] (setting [6]). The z-score was -0.14 (inactive) and -0.167 (inactive) and 0.182 (inactive) in assay [2] (setting [7]); -0.169 and -0.218 and 0.0795 in assay [2] (setting [8]).

In the case of `CN(CCCN1c2ccccc2CCc2ccccc21)CC(=O)c1ccc(Cl)cc1`, the fold change was 0.782 (inactive) and 0.894 (inactive) in assay [1] (setting [3]); 1.92 and 1.33 in assay [1] (setting [4]). Also, the cell count was 5730 and 6590 in assay [1] (setting [5]); 7330 and 7370 in assay [1] (setting [6]). Besides, the results for the z-score in assay [2] (setting [7]) and in assay [2] (setting [8]) were 0.202 (inactive) and 0.354, respectively.

With `Nc1cc(-c2ccncc2)c[nH]c1=O`, the fold change was 0.97 (inactive) and 0.958 (inactive) in assay [1] (setting [3]); 0.721 and 1.08 in assay [1] (setting [4]). Moreover, the cell count in assay [1] (setting [5]) is 9670 and 8610; in assay [1] (setting [6]), 9980 and 8980. In addition, the z-score was -0.926 (inactive) in assay [2] (setting [7]) and -1.08 in assay [2] (setting [8]).

Regarding `NC1CCN(c2nc3c(cc2F)c(=O)c(C(=O)O)cn3-c2ccc(F)cc2F)C1` (centres undefined), the fold change is 0.986 (inactive) and 0.879 (inactive) in assay [1] (setting [3]); 1.53 and 1.43 in assay [1] (setting [4]). The cell count in assay [1] (setting [5]) is 9740 and 8420; in assay [1] (setting [6]), 9880 and 9570. For the same molecule, the z-score in assay [2] (setting [7]) is -0.38 (inactive) and 0.118 (inactive); in assay [2] (setting [8]), -2.21 and -0.244.

Take `CCC(Cc1c(I)cc(I)c(N)c1I)C(=O)O` (centres undefined): the fold change was 0.941 (inactive) and 0.781 (inactive) in assay [1] (setting [3]); 0.773 and 3.75 in assay [1] (setting [4]). Moreover, the cell count was 9300 and 9110 in assay [1] (setting [5]); 9880 and 11700 in assay [1] (setting [6]). For the same molecule, the z-score is 0.0916 (inactive) in assay [2] (setting [7]) and -0.459 in assay [2] (setting [8]).

Turning to `CC(=O)[C@@]1(O)CC[C@H]2[C@@H]3C[C@H](C)C4=CC(=O)C=C[C@]4(C)[C@@]3(F)[C@@H](O)C[C@@]21C`, the fold change was 0.84 (inactive) in assay [1] (setting [3]) and 1.39 in assay [1] (setting [4]). In addition, the cell count in assay [1] (setting [5]) stood at 6290; in assay [1] (setting [6]) it was 7490. Besides, the figures for the z-score in assay [2] (setting [7]) and in assay [2] (setting [8]) were -0.955 (inactive) and 0.456, respectively.

Take `CC1CCc2cc(F)cc3c(=O)c(C(=O)O)cn1c23` (centres undefined): the fold change was 0.911 (inactive) and 0.884 (inactive) and 0.854 (inactive) in assay [1] (setting [3]); 1.2 and 1.04 and 2.46 in assay [1] (setting [4]). The cell count in assay [1] (setting [5]) is 8860 and 8230 and 11600; in assay [1] (setting [6]) it was 9730 and 9310 and 13600. Besides, the z-score was -0.14 (inactive) and 1.18 (inactive) in assay [2] (setting [7]); -0.162 and -0.0831 in assay [2] (setting [8]).
